In ChEMBL document CHEMBL1961873, “Compounds: GSK PKIS; Assays: Nanosyn kinase panel” (2012):

Tested on: Epidermal growth factor receptor (Homo sapiens), P00533 [L858R]
Conditions: at 0.1 µM

Epidermal growth factor receptor (Homo sapiens), P00533 [L858R], sequence (P00533 whole entry L858R): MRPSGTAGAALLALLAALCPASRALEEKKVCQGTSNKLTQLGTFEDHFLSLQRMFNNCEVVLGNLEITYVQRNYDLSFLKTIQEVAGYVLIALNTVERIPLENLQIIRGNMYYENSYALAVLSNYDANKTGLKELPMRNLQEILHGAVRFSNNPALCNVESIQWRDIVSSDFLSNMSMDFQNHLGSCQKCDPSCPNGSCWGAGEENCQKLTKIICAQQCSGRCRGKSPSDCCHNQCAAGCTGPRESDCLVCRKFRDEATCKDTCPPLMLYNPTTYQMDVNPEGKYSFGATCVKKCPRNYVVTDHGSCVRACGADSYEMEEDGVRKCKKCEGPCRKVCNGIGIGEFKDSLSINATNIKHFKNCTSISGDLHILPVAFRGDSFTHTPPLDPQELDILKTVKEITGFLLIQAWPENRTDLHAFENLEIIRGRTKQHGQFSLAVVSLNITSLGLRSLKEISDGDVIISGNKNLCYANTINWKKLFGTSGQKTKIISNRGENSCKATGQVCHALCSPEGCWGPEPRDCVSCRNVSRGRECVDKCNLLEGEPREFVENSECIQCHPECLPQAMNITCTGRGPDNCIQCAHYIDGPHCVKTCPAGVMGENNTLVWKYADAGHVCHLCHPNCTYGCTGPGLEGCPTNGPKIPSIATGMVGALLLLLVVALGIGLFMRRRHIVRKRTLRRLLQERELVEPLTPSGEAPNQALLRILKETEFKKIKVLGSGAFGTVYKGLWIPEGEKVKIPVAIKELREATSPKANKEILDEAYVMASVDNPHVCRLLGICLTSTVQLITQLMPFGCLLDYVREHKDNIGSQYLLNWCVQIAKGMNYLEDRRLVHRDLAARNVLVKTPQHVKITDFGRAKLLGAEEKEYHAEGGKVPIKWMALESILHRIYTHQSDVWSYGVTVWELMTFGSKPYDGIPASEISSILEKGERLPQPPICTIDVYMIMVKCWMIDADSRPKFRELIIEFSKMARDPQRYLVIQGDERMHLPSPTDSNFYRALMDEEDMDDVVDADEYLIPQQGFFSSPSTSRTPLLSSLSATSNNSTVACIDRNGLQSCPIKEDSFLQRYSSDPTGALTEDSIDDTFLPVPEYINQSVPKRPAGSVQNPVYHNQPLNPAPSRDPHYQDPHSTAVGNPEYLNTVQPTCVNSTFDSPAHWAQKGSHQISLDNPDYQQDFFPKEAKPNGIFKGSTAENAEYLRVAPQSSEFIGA

In order of falling inhibition:
1. Cc1ccc(O)cc1Nc1ccnc2cc(-c3ccccn3)ccc12  88.8%
2. [O-][S+]1CCN(Cc2ccc(-c3ccc4ncnc(Nc5ccc(OCc6cccc(F)c6)c(Cl)c5)c4c3)o2)CC1  88.1%
3. COc1cccc(-c2c[nH]c3c(N/N=C/c4ccncc4)ncnc23)c1  30.4%
4. COc1ccc2[nH]c3c4[nH]c5ccc(OC)cc5c4c4c(c3c2c1)C(=O)NC4=O  18.2%
5. CNC(=O)c1cccc(C#Cc2cncnc2Nc2ccc(OCc3cccc(F)c3)c(Cl)c2)c1  13.8%
6. CC(=O)NCc1cccc(C#Cc2cncnc2Nc2ccc(OCc3cccc(F)c3)c(Cl)c2)c1  10.4%
7. CS(=O)(=O)CCNCc1ccc(-c2ccc3ncnc(Nc4ccc(OCc5ccccc5)c(C(F)(F)F)c4)c3c2)o1  9.52%
8. COc1ccc(-c2nn3ncccc3c2-c2ccnc(Nc3ccc4c(c3)OCCO4)n2)cc1  8.22%
9. c1cc(-c2cnn3nc(N4CCOCC4)ccc23)nc(NC2CC2)n1  5.72%
10. COc1cc2c(cc1Nc1nc(Nc3ccsc3C(N)=O)c3cc[nH]c3n1)N(C(=O)CN(C)C)CCC2(C)C  5.69%
11. FC(F)(F)c1cccc(-c2nn3ncccc3c2-c2ccnc(Nc3ccc4c(c3)OCCO4)n2)c1  5.51%
12. Nc1ncc(-c2cccc(S(N)(=O)=O)c2)c2scc(-c3ccc(F)c(Cl)c3)c12  5.06%
13. CCN(CC)S(=O)(=O)c1ccc(OC)c(Nc2ncc(-c3ccccc3)o2)c1  4.33%
14. Cc1cccc2c1NC(=O)/C2=N\Nc1ccc(S(N)(=O)=O)cc1  3.74%
15. COc1ccc(-c2oc3ncnc(N)c3c2-c2ccc(NC(=O)Nc3cc(C(F)(F)F)ccc3F)cc2)cc1  3.73%
16. CN1CCC(n2cnc(-c3ccc(F)cc3)c2-c2ccnc(N)n2)CC1  3.61%
17. CCn1c(-c2nonc2N)nc2ccccc21  3.02%
18. NS(=O)(=O)c1ccc(Nc2ncc(-c3ccccc3)o2)cc1  2.83%
19. CNC(=O)c1cncc(/C=C/c2ccccc2Cl)c1  1.57%
20. COc1ccc(-c2cc(-c3c[nH]nc3-c3ccccn3)ccn2)cc1  1.51%
21. CCn1c(-c2nonc2N)nc2cnc(Oc3cccc(NC(=O)c4ccc(N(C)C)cc4)c3)cc21  1.49%
22. NS(=O)(=O)c1ccc(N/N=C2\C(=O)Nc3ccc4ncccc4c32)cc1  1.35%
23. c1ccc(-c2nc3n(c2-c2ccc4c(c2)OCO4)CCC3)nc1  0.88%
24. COc1ccc(-c2cc3c(N)ncnc3o2)cc1  0.82%
25. N#Cc1c(NC(=O)c2ccc(F)cc2)sc2c1CCCC2  0.66%
26. Nc1nc(-c2cccc(Cl)c2)c(-c2ccc3ncccc3n2)s1  0.4%
27. O=C(Nc1n[nH]c2cc(-c3ccc(F)cc3)ccc12)C1CC1  0.24%
28. CC(C)COC(=O)c1ccc2c(c1)/C(=C/Nc1ccc(S(N)(=O)=O)cc1)C(=O)N2  -0.29%
29. CCn1c(-c2nonc2N)nc2c(C#CC(C)(C)O)ncc(OC3CCNCC3)c21  -0.6%
30. COC(=O)Nc1nc2ccc(S(=O)(=O)c3ccc(NC(=O)Nc4cc(C(F)(F)F)ccc4F)cc3)cc2[nH]1  -0.69%
31. CCn1cc(-c2ccnc3[nH]ccc23)c(-c2cccc(NC(=O)Nc3ccc(OCc4ccccc4)cc3)c2)n1  -3.83%

Tested on: Epidermal growth factor receptor (Homo sapiens), P00533 [L858R]
Conditions: at 1 µM

In order of falling inhibition:
1. [O-][S+]1CCN(Cc2ccc(-c3ccc4ncnc(Nc5ccc(OCc6cccc(F)c6)c(Cl)c5)c4c3)o2)CC1  99.1%
2. Cc1ccc(O)cc1Nc1ccnc2cc(-c3ccccn3)ccc12  97.8%
3. COc1cccc(-c2c[nH]c3c(N/N=C/c4ccncc4)ncnc23)c1  82.3%
4. COc1ccc2[nH]c3c4[nH]c5ccc(OC)cc5c4c4c(c3c2c1)C(=O)NC4=O  64.8%
5. CNC(=O)c1cccc(C#Cc2cncnc2Nc2ccc(OCc3cccc(F)c3)c(Cl)c2)c1  62.1%
6. COc1ccc(-c2nn3ncccc3c2-c2ccnc(Nc3ccc4c(c3)OCCO4)n2)cc1  57.4%
7. FC(F)(F)c1cccc(-c2nn3ncccc3c2-c2ccnc(Nc3ccc4c(c3)OCCO4)n2)c1  55.7%
8. CC(=O)NCc1cccc(C#Cc2cncnc2Nc2ccc(OCc3cccc(F)c3)c(Cl)c2)c1  54.2%
9. CS(=O)(=O)CCNCc1ccc(-c2ccc3ncnc(Nc4ccc(OCc5ccccc5)c(C(F)(F)F)c4)c3c2)o1  50.1%
10. COc1cc2c(cc1Nc1nc(Nc3ccsc3C(N)=O)c3cc[nH]c3n1)N(C(=O)CN(C)C)CCC2(C)C  33.1%
11. Nc1ncc(-c2cccc(S(N)(=O)=O)c2)c2scc(-c3ccc(F)c(Cl)c3)c12  23.1%
12. CN1CCC(n2cnc(-c3ccc(F)cc3)c2-c2ccnc(N)n2)CC1  16.5%
13. Nc1nc(-c2cccc(Cl)c2)c(-c2ccc3ncccc3n2)s1  15.8%
14. CCN(CC)S(=O)(=O)c1ccc(OC)c(Nc2ncc(-c3ccccc3)o2)c1  11.6%
15. CNC(=O)c1cncc(/C=C/c2ccccc2Cl)c1  10.9%
16. COc1ccc(-c2cc(-c3c[nH]nc3-c3ccccn3)ccn2)cc1  8.95%
17. COc1ccc(-c2oc3ncnc(N)c3c2-c2ccc(NC(=O)Nc3cc(C(F)(F)F)ccc3F)cc2)cc1  6.19%
18. NS(=O)(=O)c1ccc(Nc2ncc(-c3ccccc3)o2)cc1  6.04%
19. Cc1cccc2c1NC(=O)/C2=N\Nc1ccc(S(N)(=O)=O)cc1  5.52%
20. O=C(Nc1n[nH]c2cc(-c3ccc(F)cc3)ccc12)C1CC1  4.19%
21. NS(=O)(=O)c1ccc(N/N=C2\C(=O)Nc3ccc4ncccc4c32)cc1  2.75%
22. N#Cc1c(NC(=O)c2ccc(F)cc2)sc2c1CCCC2  2.49%
23. CCn1c(-c2nonc2N)nc2c(C#CC(C)(C)O)ncc(OC3CCNCC3)c21  2.18%
24. c1cc(-c2cnn3nc(N4CCOCC4)ccc23)nc(NC2CC2)n1  2.16%
25. COC(=O)Nc1nc2ccc(S(=O)(=O)c3ccc(NC(=O)Nc4cc(C(F)(F)F)ccc4F)cc3)cc2[nH]1  1.58%
26. CCn1c(-c2nonc2N)nc2cnc(Oc3cccc(NC(=O)c4ccc(N(C)C)cc4)c3)cc21  1.2%
27. CCn1c(-c2nonc2N)nc2ccccc21  0.86%
28. CC(C)COC(=O)c1ccc2c(c1)/C(=C/Nc1ccc(S(N)(=O)=O)cc1)C(=O)N2  0.49%
29. COc1ccc(-c2cc3c(N)ncnc3o2)cc1  -0.02%
30. c1ccc(-c2nc3n(c2-c2ccc4c(c2)OCO4)CCC3)nc1  -1.2%
31. CCn1cc(-c2ccnc3[nH]ccc23)c(-c2cccc(NC(=O)Nc3ccc(OCc4ccccc4)cc3)c2)n1  -3.23%
